Measured values taken from PubChem BioAssay (NCATS).
Records with an inconclusive call do not appear. Unmarked numbers belong to inactive results. Calls of active or inactive are those of the source. Calls follow the shape of the dose curve; as a rule, active = well fitted inhibition curve with a large enough effect; inconclusive = small, poorly fitted or top-dose-only effect; inactive = flat fitted curve, though single readings scatter.

These compounds were tested against Aldehyde dehydrogenase, mitochondrial (Homo sapiens) (UniProt P05091) (assay: qHTS for Inhibitors of the Aldehyde Dehydrogenase Family (ALDH2) Primary screen (AID 2061308;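 also: plate controls were vehicle for no effect and reference inhibitor for full effect; nearly all actives have a fitted effect of over 55% in size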)). Conditions: ALDH2 enzyme inhibition qHTS, 1536-well; series mostly up to 56 µM; activity change, negative = inhibition: at the top concentration.
For `Cc1cc(C(=O)N2CCCCc3ccccc32)ccc1CNC(=O)N1CCC[C@H]1C(=O)N(C)C`, the “activity change, negative = inhibition” value was -0.266%.
For `CNCCCC1(c2ccccc2)OC(C)(C)c2ccccc21` (stereo not given), the “activity change, negative = inhibition” value was 4.56%.
`CCC(C(C)O)n1ncn(-c2ccc(N3CCN(c4ccc(OCC5COC(Cn6cncn6)(c6ccc(F)cc6F)C5)cc4)CC3)cc2)c1=O` (stereo not given) was tested, and the “activity change, negative = inhibition” value was 1.94%.
With `c1ccc(CN(CC2=NCCN2)c2ccccc2)cc1` the “activity change, negative = inhibition” value was 2.51%.
`COc1cc(NC(=O)c2cc(C3CC3)on2)c(OC)cc1Cl` was tested, and the “activity change, negative = inhibition” value was 1.1%.
For `COc1cccc(-c2cc(NCc3ccc4c(c3)OCO4)nc(N)n2)c1`, the “activity change, negative = inhibition” value was 72.8%.
With `COc1ccc(-c2nc(-c3cc(C(F)(F)F)cc(C(F)(F)F)c3)n(Cc3ccc(C(N)=O)cc3)c2-c2ccc(OC)cc2)cc1` the “activity change, negative = inhibition” value was 0.406%.
`CC1(C)CCC(C)(C)c2cc(C3(c4ccc(C(=O)O)cc4)OCCO3)ccc21` was tested, and the “activity change, negative = inhibition” value was -0.76%.
With `O=C(Nc1ccc(CN2CCOCC2)cc1)c1ccc(-c2cccc(Cl)c2)o1` the “activity change, negative = inhibition” value was -0.762%.
With `NS(=O)(=O)c1ccc(N2CCN(CC[C@@H]3OCCc4ccccc43)CC2)cc1` the “activity change, negative = inhibition” value was 1.22%.
In the case of `O=C(NCCCN1CCC2(CC1)OCc1ccccc12)[C@H]1CCCN1Cc1ccccc1`, the “activity change, negative = inhibition” value is reported as 2.35%.
With `CN[C@@H]1[C@@H](O)[C@@H](O[C@@H]2[C@@H](O)[C@H](O[C@H]3O[C@@H]([C@@H](C)NC)CC[C@H]3N)[C@@H](N)C[C@H]2N)OC[C@]1(C)O` the “activity change, negative = inhibition” value was 3.57%.
In the case of `CCn1c2ccccc2c2cc(CNC)ccc21`, the Potency is reported as “inactive”.
For `Cc1onc(-c2ccccc2Cl)c1C(=O)N(C)c1ccc(Cl)cc1`, the “activity change, negative = inhibition” value was -3.56%.
With `COc1ccc(Cl)cc1[C@@]1(F)C(=O)Nc2cc(C(F)(F)F)ccc21` the “activity change, negative = inhibition” value was -6.36%.
In the case of `O=C(NCCCn1ccnc1)c1cc(-c2ccco2)on1`, the “activity change, negative = inhibition” value is reported as 2.01%.
With `O=C(CC1NCCC[C@H]1O)Cn1cnc2cc(Br)c(Cl)cc2c1=O` (stereo not given in full) the “activity change, negative = inhibition” value was -13.4%.
In the case of `CCC1C(=O)N(C)c2cnc(Nc3ccc(C(=O)NC4CCC(N5CCN(CC6CC6)CC5)CC4)cc3OC)nc2N1C(C)C` (stereo not given), the “activity change, negative = inhibition” value is reported as 7.98%.
In the case of `CS(=O)(=O)NCC1CCC(Nc2nc3c(s2)CCSc2ccccc2-3)CC1` (stereo not given), the “activity change, negative = inhibition” value is reported as -9.11%.
With `CC(NC(=O)CCc1nc2ccccc2c(=O)[nH]1)c1ccccc1` (stereo not given) the “activity change, negative = inhibition” value was 4.34%.
In the case of `CN(C)c1nc(Cc2ccc(NC(=O)c3ccc4ccccc4c3)cc2)nc(Cl)c1CC(=O)O`, the “activity change, negative = inhibition” value is reported as -2.93%.
With `CCNC(=O)N1CCCN(c2ccc(C(=O)NCCc3ccc(Cl)cc3Cl)cc2NC(=O)c2cccc(Cl)c2)CC1` the “activity change, negative = inhibition” value was -2.02%.
For `CCc1c(CC(N)=O)c2cc(OCCCP(=O)(O)O)ccc2n1Cc1ccccc1`, the “activity change, negative = inhibition” value was -11.4%.
For `CC[C@H]1CN(c2nc(N)c(C(N)=O)nc2Cl)CCN1C1CCN(Cc2ccc(Cl)cc2)CC1`, the “activity change, negative = inhibition” value was -0.725%.
For `CC(C)CCNc1ncccc1C(=O)N1CCN(Cc2ccccc2)CC1`, the “activity change, negative = inhibition” value was 4.86%.
`CCCc1ccc(OCC(=O)N(Cc2nc(-c3cccnc3)no2)C(C)C)cc1` was tested, and the “activity change, negative = inhibition” value was 10.4%.
With `Cc1c(C(=O)Nc2ccc(N3CC(C)OC(C)C3)nc2)cccc1-c1ccc(OC(F)(F)F)cc1` (stereo not given) the “activity change, negative = inhibition” value was 0.688%.
In the case of `COCCN1CCC(C(=O)NO)(S(=O)(=O)c2ccc(Oc3ccc(OC(F)(F)F)cc3)cc2)CC1`, the “activity change, negative = inhibition” value is reported as 3.9%.
`CC1(C)CCC(C)(C)c2cc(C#Cc3ccc(C(=O)O)cc3)ccc21` was tested, and the “activity change, negative = inhibition” value was 6.79%.
For `O=C(NCCN1CCC(n2c(=O)[nH]c3ccccc32)CC1)c1ccc2ccccc2c1`, the “activity change, negative = inhibition” value was 2.39%.
For `O=C(c1cn(Cc2cncn2Cc2ccc(Br)cc2)cc1-c1cccc2ccccc12)N1CCOCC1`, the “activity change, negative = inhibition” value was 4.31%.
For `Cc1nc(C(=O)N2CCC[C@H]2Cc2nnc(-c3ccccc3)o2)c(-c2ccccc2F)s1`, the “activity change, negative = inhibition” value was 18.1%.
`Cc1cc(-c2nncc3c(C(C)(C)C)c(OCc4ncnn4C)nn23)no1` was tested, and the “activity change, negative = inhibition” value was -4.78%.
For `CCC(C)n1cc(C)c2c(C(=O)NCc3c(C)cc(C)[nH]c3=O)cc(-c3ccc(N4CCNCC4)nc3)cc21` (stereo not given), the “activity change, negative = inhibition” value was 0.266%.
`CN(C)C(=O)NC1(c2ccccc2)CCN(CCC[C@]2(c3ccc(Cl)c(Cl)c3)CCCN(C(=O)c3ccccc3)C2)CC1` was tested, and the “activity change, negative = inhibition” value was -2.28%.
For `COc1cc(-c2cn(C3CCc4c(F)cccc4N(CC(F)(F)F)C3=O)nn2)ccc1-n1cnc(C)c1` (stereo not given), the “activity change, negative = inhibition” value was 5.86%.
`Cc1onc(-c2c(Cl)cccc2Cl)c1CC(=O)NCc1ccc(OCC(F)(F)F)nc1` was tested, and the “activity change, negative = inhibition” value was -3.66%.
`CCNC(=O)c1noc(-c2cc(Cl)c(O)cc2O)c1-c1ccc(OC)cc1` was tested, and the “activity change, negative = inhibition” value was -12.2%.
`CCNC(=O)[C@H]1O[C@H](n2cnc3c(NCC(c4ccccc4)c4ccccc4)nc(C(=O)NCCNC(=O)NC4CCN(c5ccccn5)CC4)nc32)[C@H](O)[C@@H]1O` was tested, and the “activity change, negative = inhibition” value was 3.69%.
For `COc1cc(C(=O)NCC2(N(C)C)CCCC2)cc(OC)c1OCc1ccccc1`, the “activity change, negative = inhibition” value was 5.7%.
